In the library only some 7.4% were active in any assay of this set; here they are far more common.
Luc counter – blocks Kinase-Glo luciferase, a counter-screen artifact | Q27757 | Kinase-Glo luciferase, ATP luminescence, 8 min | Potency, µM (top dose mostly 38.3 µM), most hits filed as inhibitors | 200,000 compounds, 0.28% hits; note: nearly all actives have a fitted effect of over 60% in size
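Compound is pinned into ATP-containing buffer (10 uM ATP, imidazole pH 7.2, 7 mM MgCl2). Kinase-Glo luciferase reagent is then added. Light output is recorded following an 8-min room-temperature incubation.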
NPC1 promoter act – activators of NPC1 promoter; Huh7 NPC1 promoter luciferase reporter, 24 h; 320,000 compounds, 2.4% hits; Potency, µM (series often up to 9.22 µM), hits mostly activators; note: nearly all actives have a fitted effect of over 60% in size
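Luminescence read-out of NPC1 promoter-driven luciferase in stably transfected Huh7 cells; compounds delivered in DMSO and left 24 h at 37C, 5% CO2, qHTS titration format.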
FLuc counter – counter-screen for miR-21 project: firefly luciferase inhibitors or activators. P08659. purified FLuc, Km substrates, luminescence inhibition. Potency, µM (highest dose often 57.5 µM), most hits filed as inhibitors. 360,000 compounds, 6.9% hits; note: nearly all actives have a fitted effect of over 55% in size
Target sequence (P08659 whole entry, looked up): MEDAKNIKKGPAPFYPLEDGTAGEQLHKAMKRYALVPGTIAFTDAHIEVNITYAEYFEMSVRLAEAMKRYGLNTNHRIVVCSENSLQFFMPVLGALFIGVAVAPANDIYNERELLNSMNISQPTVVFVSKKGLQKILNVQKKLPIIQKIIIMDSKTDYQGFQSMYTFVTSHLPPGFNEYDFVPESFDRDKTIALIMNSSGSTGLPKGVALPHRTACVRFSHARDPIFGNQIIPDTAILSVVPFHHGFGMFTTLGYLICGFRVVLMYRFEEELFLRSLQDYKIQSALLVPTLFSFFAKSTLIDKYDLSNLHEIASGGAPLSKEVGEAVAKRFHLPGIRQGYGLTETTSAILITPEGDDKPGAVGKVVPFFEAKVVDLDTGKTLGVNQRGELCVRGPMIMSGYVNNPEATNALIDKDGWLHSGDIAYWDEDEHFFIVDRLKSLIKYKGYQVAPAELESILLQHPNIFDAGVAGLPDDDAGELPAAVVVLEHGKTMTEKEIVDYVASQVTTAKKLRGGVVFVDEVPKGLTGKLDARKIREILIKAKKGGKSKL
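Biochemical qHTS of compounds, final roughly 60 µM downward over six points, against 10 nM purified firefly luciferase using Km concentrations of substrates (10 uM D-luciferin, 10 uM ATP) in Tris acetate pH 7.5 buffer; luminescence output.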
ELG1 genotox – induces genotoxicity in HEK293T cells with luciferase-tagged ELG1 | 330,000 compounds, 1.3% hits | AID 504466 | HEK293T ELG1-luciferase reporter, luminescence, 16 h | Potency, µM (series often up to 46 µM), usual class: activators; note: nearly all actives have a fitted effect of over 60% in size
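HEK293T cells expressing luciferase-tagged ELG1 were exposed to compound or DMSO vehicle for 16 hr at 37 °C and 5% CO2. Luciferase activity was then measured with ONE-Glo after 30 min at room temperature.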
SMN2 splice up – enhancers of SMN2 splice variant expression. HEK293 SMN2-luciferase splicing reporter, luminescence, 30-36 h. 210,000 compounds, 2.8% hits. Potency, µM (titrated, usually from 46.1 µM), most hits filed as activators; note: nearly all actives have a fitted effect of over 55% in size
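qHTS luciferase splicing reporter: luminescence rises when SMN2 exon 7 is included in transfected HEK293 cells. Compound exposure lasted 30-36 h at 37C, with 4.5 mM final sodium butyrate as control, followed by a ONE-Glo read.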
Rab9 promoter act – Rab9 promoter activation | AID 485297 | 320,000 compounds, 2.8% hits | Potency, µM (doses to about 9.22 µM), usual class: activators | Huh7 Rab9 promoter-luciferase reporter, luminescence, 24 h; note: nearly all actives have a fitted effect of over 60% in size
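Huh7 cells stably carrying a Rab9 promoter-luciferase reporter, 1500 cells per well in OP-MEM I with 10% FBS, treated with compound 24 hours at 37C. Luciferase activity read by luminescence after 10 minutes with Amplite reagent.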
Numbers stand for hits; - = inactive; ? = inconclusive; . = no result shown; [ ] = remark or other dose. Calls come from the whole dose curve; as a rule, active = well fitted curve in the direction sought with a large enough effect; inconclusive = small, poorly fitted or top-dose-only effect, or another doubt; inactive = no such curve, though single readings can be large; an effect the other way counts as inactive or inconclusive.

SMILES	Luc counter	NPC1 promoter act	FLuc counter	ELG1 genotox	SMN2 splice up	Rab9 promoter act
Cc1ccc(NCc2nc3ccccc3n2C)cc1	?	1.1µM	3.4µM	1.5µM	2.2µM	0.63µM
COc1cccc2cc(C(=O)OCc3ccccc3)c(=O)oc12	.	-	6µM	-	.	-
Cc1ccc(NC(=O)/C=C/C(=O)O)c(NC(=O)c2ccccc2)c1	.	-	-	-	.	-
Cc1cccc(-c2nc3cc(NC(=O)COc4ccccc4F)ccc3o2)c1	.	.	-	.	.	.
Cc1ccc(C(=O)N/N=C\c2ccc[nH]2)cn1	-	-	?	-	-	-
O=C(Nc1cccnc1)c1ccc(-c2cc(Cl)ccc2Cl)o1	-	-	16.9µM	-	-	-
CCC(=O)Oc1cccc(C(=O)Nc2cccc(NC(=O)c3ccco3)c2)c1	.	-	?	-	.	-
CCCn1cnc2cc(NCc3ccc(Br)cc3)ccc21	.	?	11µM	?	.	3.5µM
O=C(O)c1c(Cl)c(Cl)c(Cl)c(Cl)c1-c1c2cc(I)c(=O)c(I)c-2oc2c(I)c(O)c(I)cc12	13µM	.	.	.	.	.
CCOc1ccccc1NC(=O)c1cnc(N2CCOCC2)c2ccccc12	.	.	-	.	.	.
COc1cccc(OCc2cc(C(=O)N3CCCC3c3ccccn3)no2)c1 (centres undefined)	.	2.24µM	15.1µM	?	.	2.82µM
Cc1ccc(-c2nc(Nc3ccc(O)cc3)c3ccccc3n2)cc1	.	-	23.9µM	-	.	-
S=C(NCCc1ccccc1)NCc1cccs1	-	?	?	?	10µM	?
Cc1ccc2nc(N/N=C\c3cccc(C)n3)cc(C)c2c1	-[7.66 µM]	.	.	.	-[9.22 µM]	.
CCCOc1ccc(-c2nnc(-c3cccs3)o2)cc1	-	0.71µM	0.67µM	?	4.5µM	0.56µM
Cc1ccc(-c2nn(-c3ccccc3)cc2CO)cc1	.	?	15µM	?	.	?
CC(=O)Cc1nsc(NC(=O)c2ccc(-c3ccc(Cl)cc3Cl)o2)n1	-	-	6.7µM	-	-	-
CC(=O)Nc1ccc(SCC(=O)c2cc(C)n(Cc3cccs3)c2C)cc1	-	-	16.9µM	?	-	?
CCCCc1cc(=O)oc2cc(C)cc(OCC(=O)NC(Cc3ccc(Cl)cc3)C(=O)O)c12 (centres undefined)	.	-	-	-	.	-
CC(=O)Nc1ccc2[nH]c3ccccc3c2c1	.	-	19µM	-	.	-
Cc1ccc2nc(-c3ccccc3)c(NC(=O)c3ccco3)n2c1	-	-	-	-	-	-
CCn1cc(CNC(=S)Nc2cccc(Cl)c2C)cn1	-	-	-	-	-	-
COCCCNC(=O)CCCn1c(SCC(=O)c2ccc(F)cc2)nc2c(sc3ccccc32)c1=O	.	.	-	.	-	.
Cc1ccc(/C=C2/Sc3ccccc3N(CC(=O)NCC3CCCO3)C2=O)cc1 (centres undefined)	.	-	?	-	.	-
O=C(c1ccc2nc(Cc3cccc(Cl)c3)oc2c1)N1CCOCC1	.	?	17µM	?	.	?
SMILES	Luc counter	NPC1 promoter act	FLuc counter	ELG1 genotox	SMN2 splice up	Rab9 promoter act
COC(=O)c1ccc(/C=N/Nc2nc(C)c(C)s2)cc1	.	0.355µM	1.07µM	-	.	0.447µM
COc1ccc(-c2noc(CCC(=O)Nc3nc4ccccc4s3)n2)cc1	-	-	-	-	-	-
CCCOc1cccc(C(=O)NCCNC(=O)c2ccccn2)c1	.	-	-	-	.	-
CCN(C(=O)CSc1nc2ccccc2n1Cc1ccccc1C#N)c1ccccc1	.	.	-	.	.	.
CCN1CCN(Cc2ccc(NC(=O)c3cc(NC(=O)c4cc(-c5ccc(OC)cc5)n[nH]4)cc(OC)c3)cc2C(F)(F)F)CC1	.	-	13µM	-	.	-
Cc1sc(NC(=O)c2ccc(Cl)s2)c(C(N)=O)c1C	-	?	2.39µM	1.64µM	10µM	?
Cc1cc(N/N=C/c2ccccc2Br)nc2ccccc12	-	-	12µM	-	-	-
CC(C)(C)c1nc2scc(-c3ccc(Cl)cc3)c2c(=O)o1	-	-	-	-	-	-
CC(=O)Oc1ccc2occ(-c3ccccc3)c2c1	.	?	19µM	-	.	-
COc1ccc(NC(=O)c2oc3ccccc3c2NC(=O)c2ccc3c(c2)OCO3)cc1	-	-	9.53µM	-	-	-
Cn1ccc(C(=O)Nc2ccc3c(c2)OCCO3)n1	.	0.89µM	?	5.8µM	.	0.71µM
O=c1ccc2cc3c(-c4ccccc4)coc3cc2o1	.	-	19µM	-	.	-
CC(C)CC(=O)Nc1cccc(-c2cn3ccsc3n2)c1	-	?	12µM	?	17.8µM	?
CC(=O)Nc1ccccc1C(=O)C(=O)Nc1ccccc1	-	?	-	-	?	?
Cc1ccc(CN2C(=O)N/C(=C\c3ccc(-c4ccc(C(=O)O)cc4C)o3)C2=O)cc1	.	-	-	-	.	-
COc1ccc(-n2c(-c3ccc(F)cc3)cn3c4c(=O)n(C)c(=O)n(C)c4nc23)cc1	.	.	-	.	-	.
CCOC(=O)C1=C(Cc2ccc(Cl)cc2)C(=O)c2ccccc2C1=O	-	-	21µM	-	-	-
O=C(COC(=O)c1ccccc1-c1ccccc1[N+](=O)[O-])c1ccccc1	-	-	?	-	-	-
COc1ncc2nc(C)c(=O)n(Cc3cccs3)c2n1	-	.	.	.	-	.
Cc1cccc(C)c1NC(=O)CN(C)CC(=O)c1c(N)n(Cc2ccccc2)c(=O)n(C)c1=O	.	-	-	-	.	-
Cc1[nH]c2ccccc2c1C1=NNC(=Nc2ccc(F)cc2)SC1	-	-	-	-	-	-
Cc1ccc(C(=O)Nc2sc3c(c2C#N)CCCCC3)cc1C	-	2.2µM	?	?	?	3.2µM
CCCCOC(=O)Nc1ccc(C(C)C)cc1	-	?	9.53µM	?	14.1µM	?
CC(NC(=O)COC(=O)c1ccccc1O)C1CC2CCC1C2 (centres undefined)	.	.	.	-	.	.
C/C(=N\NC(=O)c1c(Cl)c(C)nn1C)c1cccc(NC(=O)COc2ccccc2)c1	.	-	-	-	.	-
SMILES	Luc counter	NPC1 promoter act	FLuc counter	ELG1 genotox	SMN2 splice up	Rab9 promoter act
COC(=O)c1ccccc1-c1ccc(/C=C2\C(=O)N(c3ccccc3)N=C2c2ccccc2)o1	-	-	-	-	-	-
CC1(C)C2CC=C(/C=N/NC(=O)c3ccccc3O)C1C2 (centres undefined)	-	-	7.6µM	-	-	-
N/C(=N\OC(=O)c1cccs1)c1cccnc1	.	-	8.5µM	?	.	-
O=C(Nc1nc2ccc([N+](=O)[O-])cc2s1)c1c(F)cccc1F	-	-	8.5µM	-	?	-
CCN(CC)c1ccc(C(=O)O)cc1	-	-	-	-	-	-
CC(Oc1ccc(Cl)cc1)C(=O)Nc1ccccc1C(=O)N1CCOCC1 (centres undefined)	.	-	-	-	.	-
COc1ccc(C2=NNC(c3cccs3)=Nc3ccc(OC)cc32)cc1	-	-	15µM	-	-	-
O=C(CNC(=O)c1cccs1)NCC(=O)OCC(=O)c1ccccc1	.	-	-	-	.	-

Source: PubChem
